A selection: hits, their analogues and other compounds. The true share with any hit is near 4.8%.
hgDAF12 agonist: agonists of H. glycines DAF-12 nuclear receptor; actives 1.8% (n = 370,000); AID 687014; activation, % at 6.8 µM; HEK293 GAL4-hgDAF12 UAS-luciferase reporter, agonist luminescence; normalized to butyrate control;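 active = activation above a cutoff set at the mean of all screened compounds plus 3 SD, cut at about 10% in these data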;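 note: 0% = DMSO wells and 100% = sodium butyrate wells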
hcDAF12 agonist: activators of H. contortus DAF-12 nuclear receptor | HEK293 hcDAF-12 lit1-tk-luc reporter, luminescence; 0% DMSO, 100% Δ7-dafachronic acid | activation, % at 6.8 µM | actives 1.4% (n = 370,000) | AID 652067;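 active = activation above the mean of all tested compounds plus 3 SD, cut at about 5.5% in these data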;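 note: 100% = response to 3 µM Δ7-dafachronic acid high control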
DAX1 inh-1: blocks DAX1 repression of SF-1 activated StAR promoter; HEK293T StAR-luciferase reporter, SF-1/DAX-1 repression relief; inhibition, % at 6.8 µM; actives 1.1% (n = 370,000);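 active = inhibition above the mean over all tested compounds plus 3 SD, cut at about 3.6% in these data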;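 note: 0% = DAX-1 cells with DMSO and 100% = cells lacking DAX-1 with DMSO; higher inhibition means more luminescence from relief of DAX-1 repression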
SMARCA2 activ: activators of SMARCA2 function | MG213 cells, MMTV-luciferase reporter, dexamethasone, overnight | activation, % at 9.1 µM | actives 1% (n = 370,000); in the data active = activation above about 7.8%;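 note: 0% = vehicle wells and 100% = reference activator wells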
DAX1 inh-2: inhibitors of human orphan nuclear receptor DAX1 (NR0B1); P51843; HEK293 Gal4-DAX1 luciferase reporter, luminescence; inhibition, % at 6.75 µM; actives 0.99% (n = 340,000); AID 504766;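 active = inhibition above the mean over all tested compounds plus 3 SD, cut at about 4.2% in these data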;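 note: 0% = DAX1-transfected cells with DMSO and 100% = empty-vector control cells with DMSO; inhibition shows as a rise in luminescence from relieved DAX1 repression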
Target sequence (P51843 207-470 limits assumed): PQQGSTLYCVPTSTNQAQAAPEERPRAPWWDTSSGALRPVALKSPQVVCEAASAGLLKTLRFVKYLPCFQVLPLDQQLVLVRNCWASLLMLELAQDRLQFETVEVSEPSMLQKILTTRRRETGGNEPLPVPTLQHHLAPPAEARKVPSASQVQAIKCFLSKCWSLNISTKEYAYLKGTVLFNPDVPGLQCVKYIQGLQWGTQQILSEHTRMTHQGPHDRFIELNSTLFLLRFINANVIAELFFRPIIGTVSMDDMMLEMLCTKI
ssDAF-12 act: activators of S. stercoralis DAF-12 nuclear receptor; HEK293 ssDAF-12/GRIP1 lit1-tk-luc reporter, luminescence; % of 3 µM dafachronic acid response; activation, % at 6.8 µM; actives 1% (n = 370,000); AID 652126;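 active = activation above the mean over all tested compounds plus 3 SD, cut at about 0.9% in these data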;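 note: 0% = DMSO-only wells and 100% = 3 µM delta7-dafachronic acid wells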
SMARCA2 act conf: SMARCA2 activation, confirmation screen | shares compounds with SMARCA2 activ | MG213 cells, MMTV-luciferase with dexamethasone, luminescence, overnight; MG213 cells expressing E1A, Rb sequestered; DMSO wells 0%, reference activator 100% | activation, % at 9.1 µM | actives 30% (n = 3,500) | AID 652260;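 active = activation above its plate's cutoff, the mean activation of tested wells plus 3 SD, cut at about 7.9% in these data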
VP16 Luc act: counter-screen for SMARCA2 activators: GAL4-VP16 luciferase reporter activation; shares compounds with SMARCA2 activ; actives 41% (n = 3,500); activation, % at 9.1 µM; HEK293 GAL4-VP16 pG5luc reporter, luciferase luminescence; scaled: DMSO wells 0%, SAHA wells 100%;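 active = activation above the solvent-only control well mean plus 3 SD, averaged across control plates, cut at about 5.2% in these data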
* marks the source's active call; other numbers are inactive results; . = not tested or not shown.

SMILES	hgDAF12 agonist	hcDAF12 agonist	DAX1 inh-1	SMARCA2 activ	DAX1 inh-2	ssDAF-12 act	SMARCA2 act conf	VP16 Luc act
Cc1ccc(NC(=O)C2CCN(S(=O)(=O)c3ccc(C(C)(C)C)cc3)CC2)cc1S(=O)(=O)N1CCOCC1	-2	-2	0	8.4*	-1	-2	-7	0
Cc1sc2nc(CN3CCCCC3)nc(Nc3ccc4c(c3)OCCO4)c2c1C	2	0	1	9.2*	0	-1	11*	-1
COc1ccc2nc3ccccc3[n+]([O-])c2c1	8	-1	2	8.4*	1	-1	6	6.2*
CCC(=O)Nc1cccc(NC(=O)c2ccccc2Cl)c1	-2	0	0	-1	0	-1	.	.
CCOc1ccc2nc(SCC#N)c(C#N)cc2c1	-3	-3	-1	8.8*	0	-1	7.8*	6.6*
CN(C(=O)/C=C/c1ccccc1)C1CCS(=O)(=O)C1 (centres undefined)	2	1	0	0	2	-1	.	.
O=C(CN(c1cccc([N+](=O)[O-])c1)S(=O)(=O)c1ccccc1)N(Cc1ccccc1)Cc1ccccc1	-1	2	-1	9.9*	1	-1	-3	-1
O=C1CCC/C(=N/NC(=O)C2CCN(S(=O)(=O)c3cccs3)CC2)C1	-1	2	0	8.7*	-1	-1	2	0
C=CCN(C(=O)c1csnn1)C(C(=O)NCc1ccc(F)cc1)c1sccc1C (centres undefined)	-1	-1	0	8.0*	-1	-1	-3	-2
O=C1c2ccccc2NC(c2ccccc2Br)N1CCCN1CCOCC1 (centres undefined)	-1	-1	0	8.1*	0	-1	1	-2
CCC(=O)c1ccc(OCC(=O)Nc2nc(-c3cccnc3)cs2)cc1	2	3	1	-3	-2	0	.	.
C[C@H]1CN(S(=O)C(C)(C)C)[C@@H](CCO)/C1=C\c1ccccc1 (some centres undefined)	7	1	0	-1	0	-1	.	.
COc1ccccc1C(=O)Nc1ccc2c(c1)nc1n2CCSC1	7	5	1	8.9*	0	-1	15*	5.6*
Cc1cc(C)n(-c2cc(N3CCN(S(=O)(=O)c4ccc5ccccc5c4)CC3)ccc2[N+](=O)[O-])n1	-1	-2	-1	1	-2	-1	.	.
O=C(Nc1cccc(-c2ccc(N3CCOCC3)nn2)c1)c1cccc(Cl)c1	4	3	0	9.4*	1	-1	5	7.0*
Cc1sc(NC(=O)c2ccccc2F)c(CN2CCCCC2C)c1C (centres undefined)	10	3	3	9.5*	3	-1	8.6*	11*
CCO[C@H]1OC(C(=O)N2CCN(C)CC2)=C[C@@H](C2CC2)[C@@H]1CCCO	-2	-1	0	0	2	-1	.	.
COc1cc(C2c3[nH]c4ccccc4c3CC3COC(=O)N32)cc(OC)c1O (centres undefined)	-1	0	-2	2	0	0	.	.
CCOc1ccc(C(=O)Nc2nc(C)c(C(=O)OC)s2)cc1	5	3	1	8.8*	.	1	8.7*	12*
CCOC(=O)c1cccc(NC(=O)c2cccs2)c1	5	0	0	5	1	-1	.	.
C[C@H](CO)N1C[C@H](C)[C@H](CN(C)Cc2cccc(C(F)(F)F)c2)OCc2ccccc2-c2c(n(C)c3ccccc23)C1=O	-2	-2	0	-4	1	-1	.	.
O=C(Nc1nc2c(s1)CCCC2)c1cccnc1	.	.	.	.	4	.	.	.
O=C1NC(=Nc2cccnc2)S/C1=C/c1ccc(F)cc1	0	0	0	8.4*	.	-2	5	1
COc1ccc(Cn2cc(CN3CC=CS3(=O)=O)nn2)cc1	4	-1	0	-1	.	-1	.	.
CSc1nc(N)nc(N(C)C)n1	0	1	0	2	1	-3	.	.
SMILES	hgDAF12 agonist	hcDAF12 agonist	DAX1 inh-1	SMARCA2 activ	DAX1 inh-2	ssDAF-12 act	SMARCA2 act conf	VP16 Luc act
COc1ccc2oc(=O)c(-c3nnc(NCc4ccco4)s3)cc2c1	6	1	1	15*	4	0	15*	6.5*
COc1ccc(NC(=S)N2CCC3CC2c2c(Cl)cccc23)c(OC)c1 (centres undefined)	-3	0	1	-2	-1	0	.	.
CCOc1ccc(Cl)cc1/C=C1/C(=O)ON=C1C	0	0	0	8.0*	1	0	5	1
CCCn1c(C)cs/c1=N\C(=S)Nc1ccccc1	-1	1	0	0	0	-1	.	.
CCOC(=O)Nc1ccc(NC(=O)c2ccccc2F)cc1	4	0	1	9.0*	1	-1	9.5*	8.5*
Cc1cc(C)cc(Cn2cc(CN3CC(N4CCCCC4)CS3(=O)=O)nn2)c1 (centres undefined)	4	-3	-1	8.2*	.	-1	1	0
CC(C)(C)OC(=O)N[C@H]1C=C[C@@H](CC(=O)OCC(F)(F)F)C1	6	0	2	4	.	0	.	.
O=C(CN1C(=O)CCSc2ccccc21)Nc1cccc(Cl)c1F	0	-1	-1	-4	.	-2	.	.
COc1ccc(C2C(C(=O)Nc3cc(OC)c(OC)c(OC)c3)CCC(=O)N2c2ccc(OC)cc2)cc1 (centres undefined)	0	0	0	1	.	-1	.	.
Cc1ccc(C(=O)N(C)Cc2nc3ccccc3c(=O)[nH]2)cc1NC(=O)c1ccco1	-1	0	0	8.1*	1	0	-1	1
CC1(C)CC(=O)C=C(c2n[nH]nc2C2=CCCCC2)C1	1	1	1	2	-1	0	.	.
Cc1cc(C)cc(Cn2cc(CN3CC(N4CCCC4)CS3(=O)=O)nn2)c1 (centres undefined)	1	-1	1	-4	.	-1	.	.
Cc1ccc2nc(/C(C#N)=C\c3ccc(Oc4ccc([N+](=O)[O-])cn4)cc3)[nH]c2c1	2	1	-1	-1	-1	0	.	.
CCc1nc2ccc(C(=O)NC3CCN(Cc4ccccc4)CC3)cn2c1N(CC)Cc1cccc(Br)c1	-3	0	-1	-2	.	-1	.	.
O=c1c(Cc2c(F)cccc2Cl)c(O)ccn1CCCN1CCOCC1	-2	0	3	1	1	-1	.	.
O=C(Nc1ccc(Cl)cc1)N1CCSCC1	0	-2	0	2	0	-1	.	.
COCCN1CCN(c2c(C)c(C)nc3cc(-c4cccc(OC)c4)nn23)CC1	6	3	1	11*	2	-1	9.7*	5
